Bioassay records (PubChem)
M1 agonist: M1 muscarinic receptor agonists, primary screen, CHO-M1 cells, Fluo-4 calcium, agonist mode. Muscarinic acetylcholine receptor M1. Fluo-4 calcium fluorescence; stronger effect = higher value. B-score at 10 µM. 64,000 compounds, 3% hits. AID 626, 2007;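 active means fluorescence rise, raw or as B-score row- and column-corrected plate score, outside the 99.7% band of its plate's samples, either direction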
PLAP activator: PLAP enzyme activators, biochemical, luminescence, HTS; Alkaline phosphatase, placental type (Homo sapiens), P05187; purified PLAP enzyme, luminescent substrate read-out; stronger effect = higher value; activation fold at 20 µM; 96,000 compounds, 1.2% hits; AID 696, 2007; in the data active means activation fold above about 2
M1 antagonist: antagonists of rat M1 muscarinic receptor. Muscarinic acetylcholine receptor M1 (Rattus norvegicus), P08482. CHO-M1 cells, Fluo-4 calcium, ACh EC80 antagonist mode; stronger effect = lower value. B-score at 10 µM. 64,000 compounds, 3.4% hits. AID 628, 2007;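 active means calcium fluorescence response, raw or row-and-column corrected B-score, differing from the plate sample mean either way at a set confidence level, mostly lower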
Cav3 T inh: Cav3.2 calcium influx blockers – cell-based, Fluo-4 calcium fluorescence, FDSS, MLSMR library, primary screen; Voltage-dependent T-type calcium channel subunit alpha-1H (Homo sapiens), O95180; Cav3.2-expressing cells; stronger effect = lower value; B-score at 10 µM; 100,000 compounds, 4% hits; AID 449739, 2010;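 active means single-dose well whose peak fluorescence ratio is a statistical outlier from its plate by either plate-standardised score or position-corrected B-score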
Starred values were filed as active, the others as inactive. Compounds with a hit are over-represented: about 7.6% of the library has one in this group of screens.

For CCn1nc(C(=O)OCC(=O)c2c[nH]c3ccccc23)c2ccccc2c1=O the results were M1 agonist 6.1*, PLAP activator 1.3, M1 antagonist -1.3 and Cav3 T inh -0.034.
Cc1ccc(C)c(C(=O)CSc2n[nH]c(C)n2)c1 was read as M1 agonist -1.6, PLAP activator 1.8, M1 antagonist 0.17 and Cav3 T inh 0.38.
Screening COc1cc(C(=O)NS(=O)(=O)c2ccccc2C)ccc1Cc1cn(C)c2ccc(NC(=O)OC3CCCC3)cc12 returned Cav3 T inh -5.9*.
Screening CCN(CCCNC(=O)c1[nH]c(C)c(C(C)=O)c1C)c1ccccc1 returned M1 agonist -1.8, PLAP activator 1, M1 antagonist -1.5 and Cav3 T inh 0.36.
`COc1cc(C2C(C#N)=C(N)Oc3cc(C)n(Cc4ccccn4)c(=O)c32)cc2c1OCO2` (stereo not drawn) gave M1 agonist 34* and M1 antagonist -10*.
For COC1(OC)N=C(N)C2(C#N)C(c3cccc(Oc4ccccc4)c3)C12C#N (stereo not drawn) the results were M1 agonist -0.65, PLAP activator 1.3, M1 antagonist -1.2 and Cav3 T inh -5*.
Screening Cc1nc(C(=O)N(C)C)nn1-c1ccc(Cl)cc1Cl returned PLAP activator 1 and Cav3 T inh 0.61.
O=C(NC(NCC1CCCO1)C(Cl)(Cl)Cl)c1cccc2ccccc12 (stereo not drawn) was read as PLAP activator 1 and Cav3 T inh -5*.
Screening CCOc1cc(C(=S)N2CCCC2)ccc1OCC(=O)Nc1c(C)cc(C)cc1C returned Cav3 T inh 0.78.
Screening CCOC(=O)c1c(CN2CCOCC2)n(-c2ccccc2)c2cc(Br)c(OC)cc12 returned PLAP activator 1.7 and Cav3 T inh -3.
`Cc1nn(Cc2ccccc2)c(C)c1NC(=O)c1noc2c1CCc1ccccc1-2` gave PLAP activator 1.5 and Cav3 T inh -6.3*.
For Cn1c(=O)n(-c2cccc(Cl)c2)c(=O)c2c3c(sc21)COC(C)(C)C3 the results were PLAP activator 1 and Cav3 T inh 1.1.
CCN(CC)CCP(=O)(c1ccccc1)c1ccccc1 was read as PLAP activator 1.2 and Cav3 T inh -4*.
Screening O=C(Nc1ccc(Cl)cc1)c1cc(S(=O)(=O)N2CCOCC2)cs1 returned PLAP activator 0.8 and Cav3 T inh -0.4.
Nc1nnc(SCCOc2ccc(Br)cc2)s1 was read as M1 agonist 0.024, PLAP activator 1.2, M1 antagonist 0.0052 and Cav3 T inh -2.
Screening O=C(c1ccc(Cl)cc1)N1CCC(O)(CSc2ccc(Cl)cc2)CC1 returned PLAP activator 1.4 and Cav3 T inh -6.5*.
For CCCCc1nc(NCCN2CCOCC2)c(C#N)c2c1COC(C)(C)C2 the results were M1 agonist -2.6, PLAP activator 1.6, M1 antagonist 0.1 and Cav3 T inh -0.48.
`COc1ccc(C#Cc2c(-c3ccsc3)oc3ccc(-c4cc(OC)c(OC)c(OC)c4)cc23)cc1` gave Cav3 T inh -0.31.
COc1ccc(N2CCN(CCNC(=O)c3ccc(NC(=O)C4CCCO4)cc3)CC2)cc1 (stereo not drawn) was read as M1 agonist -2.8*, PLAP activator 1.2, M1 antagonist -0.013 and Cav3 T inh 0.62.
Cc1ncc([N+](=O)[O-])n1CCOC(=O)c1ccc(Cl)cc1Cl was read as PLAP activator 1 and Cav3 T inh -0.46.
For O=C(Cn1nc(C(F)(F)F)c2c1CCC2)Nc1ccccc1C(F)(F)F the results were Cav3 T inh -2.
`Cc1cccc(NC(=S)NC(NC(=O)c2ccco2)C(Cl)(Cl)Cl)c1` (stereo not drawn) gave PLAP activator 0.8 and Cav3 T inh -6.1*.
For Brc1cnn(-c2nc(N3CCOCC3)nc(N3CCOCC3)n2)c1 the results were M1 agonist 0.88 and M1 antagonist -0.38.
For O=C(CCn1nc(-c2ccc(Cl)cc2)ccc1=O)N1CCOCC1 the results were M1 agonist -0.28, PLAP activator 1, M1 antagonist 0.26 and Cav3 T inh 0.43.
`COc1ccc(C2c3c(ccc4ccccc34)Oc3ncn4nc(CO/N=C/c5ccccc5)nc4c32)cc1` (stereo not drawn) gave PLAP activator 1.2 and Cav3 T inh -4.6*.
For CN(Cc1cnn(C)c1)C(=O)C1CCCCC1C(=O)O (stereo not drawn) the results were Cav3 T inh 1.3.
Cc1ccc(SCc2[nH]nc3c2C2(C(=O)N(C)c4ccccc42)C(C#N)=C(N)O3)cc1 (stereo not drawn) was read as M1 agonist -0.037, PLAP activator 2*, M1 antagonist 1.9 and Cav3 T inh -0.49.
Cc1cc(=O)n(-c2ccc3ccccc3n2)[nH]1 was read as M1 agonist -0.65, PLAP activator 2.3*, M1 antagonist 0.12 and Cav3 T inh 0.17.
Screening CCc1nnc(NC(=O)CSc2nnc(Cc3ccccc3)o2)s1 returned M1 agonist 1.7, PLAP activator 0.9, M1 antagonist -0.1 and Cav3 T inh 3.8*.
Screening O=C1CC(SCc2nc3ccccc3[nH]2)C(=O)N1c1ccc(F)c(Cl)c1 (stereo not drawn) returned PLAP activator 1.6 and Cav3 T inh -1.8.
For Cc1cc(C(=O)COc2ccc(-c3nnco3)cc2)c(C)n1Cc1ccccc1 the results were M1 agonist 0.34, PLAP activator 1.7, M1 antagonist -0.29 and Cav3 T inh -2.8.
O=c1cc(N2CCCCC2)c(-c2ccccc2)nn1Cc1c(Cl)cccc1Cl was read as PLAP activator 1.3 and Cav3 T inh -0.22.
For CC(C)OC(=O)CCC1(C(=O)O)CCC(=O)NC1 (stereo not drawn) the results were M1 agonist -0.57, PLAP activator 0.9, M1 antagonist 0.096 and Cav3 T inh -0.23.
OC12CCCCC1C(c1ccc3c(c1)OCO3)N(Cc1ccc(F)cc1)CC2 (stereo not drawn) was read as M1 agonist 0.046, PLAP activator 1.5, M1 antagonist -0.1 and Cav3 T inh -5.9*.
`N=c1c2c(-c3ccccc3)c(-c3ccccc3)n(Cc3ccco3)c2ncn1CCO` gave Cav3 T inh -7.4*.
Cc1ccc(NC(=S)NNC(=O)c2nn(C)c(C)c2Cl)cc1 was read as PLAP activator 2.3*.
`COC(=O)CSc1nc2ncccc2[nH]1` gave PLAP activator 1.1 and Cav3 T inh 1.2.
`CCCCOC(=O)c1ccc(NC(=O)CSCc2n[nH]c(=O)[nH]2)cc1` gave M1 agonist 0.62, PLAP activator 2.1*, M1 antagonist -0.19 and Cav3 T inh 0.028.
